Measurements: PubChem BioAssay (NCATS)
Inconclusive results are not listed. Calls of active or inactive are those of the source. The call rests on the fitted dose curve; in most records, active means well fitted curve in the direction sought with a large enough effect; inconclusive means small, poorly fitted or top-dose-only effect, or another doubt; inactive means no such curve, though single readings can be large; an effect the other way counts as inactive or inconclusive.

Experiments:
[1] = Quantitative High-Throughput drug screen in 47 multiple myeloma cell lines against the NCATS MIPE library collection: AMO1_DSMZ cell viability assay (AID 1918927; further: potency means the concentration at half of the fitted maximal effect; nearly all actives have a fitted effect of over 30% in size)
Procedure, shortened: (§1)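 Primary qHTS used for cherry-picking: cells at 500/well, library compounds for 48 h (37C, 5% CO2), luminescent ATP assay.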

[2] = Quantitative High-Throughput drug screen in 47 multiple myeloma cell lines against the NCATS MIPE library collection: Karpas620_DSMZ cell viability assay (AID 1918959); further: nearly all actives have a fitted effect of over 30% in size; further: potency means the concentration at half of the fitted maximal effect
Procedure, shortened: (§2)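 Myeloma cell lines, 500 cells per well, exposed to MIPE 4.0 library compounds for 48 h at 37C, 5% CO2. Viability from ATP by CellTiter-Glo luminescence; normalised to DMSO (100%) and media-only (0%) wells.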

[3] = Quantitative High-Throughput drug screen in 47 multiple myeloma cell lines against the NCATS MIPE library collection: KHM11_PLB cell viability assay (AID 1918962); further: nearly all actives have a fitted effect of over 35% in size; further: potency means the concentration at half of the fitted maximal effect
Procedure, shortened: as §2

[4] = Quantitative High-Throughput drug screen in 47 multiple myeloma cell lines against the NCATS MIPE library collection: INA6_PLB cell viability assay (AID 1918965; further: nearly all actives have a fitted effect of over 55% in size; further: potency means the concentration at half of the fitted maximal effect)
Procedure, shortened: as §2

[5] = Quantitative High-Throughput drug screen in 47 multiple myeloma cell lines against the NCATS MIPE library collection: ARP1_JJKsccF8 cell viability assay (AID 1918928; further: nearly all actives have a fitted effect of over 40% in size; further: potency means the concentration at half of the fitted maximal effect)
Procedure, shortened: (§3)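 ATP readout (CellTiter-Glo), 48 h drug incubation, 37 °C/5% CO2, 500 cells per well; normalisation to DMSO (100%) and media-only (0%) controls.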

[6] = Quantitative High-Throughput drug screen in 47 multiple myeloma cell lines against the NCATS MIPE library collection: ARD_JJKsccE7 cell viability assay (AID 1918929; further: potency means the concentration at half of the fitted maximal effect)
Procedure, shortened: as §1

[7] = Quantitative High-Throughput drug screen in 47 multiple myeloma cell lines against the NCATS MIPE library collection: KMM1_JCRB cell viability assay (AID 1918960); further: nearly all actives have a fitted effect of over 30% in size; further: potency means the concentration at half of the fitted maximal effect;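 on viability (% of DMSO): 100% = DMSO-treated cells and 0% = medium-only wells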
Procedure, shortened: as §3

[8] = Quantitative High-Throughput drug screen in 47 multiple myeloma cell lines against the NCATS MIPE library collection: JIM3_ECACC cell viability assay (AID 1918963; further: nearly all actives have a fitted effect of over 35% in size; further: potency means the concentration at half of the fitted maximal effect)
Procedure, shortened: as §2

[9] = Quantitative High-Throughput drug screen in 47 multiple myeloma cell lines against the NCATS MIPE library collection: JIM1_ECACC cell viability assay (AID 1918964; further: potency means the concentration at half of the fitted maximal effect)
Procedure, shortened: as §1

[10] = Quantitative High-Throughput drug screen in 47 multiple myeloma cell lines against the NCATS MIPE library collection: Karpas417_ECACC cell viability assay (AID 1918961); settings: Karpas417 myeloma viability, CellTiter-Glo ATP luminescence, 48 h; viability (% of DMSO): at 45.8 µM (top of the series) unless noted
Procedure, shortened: as §2

Cc1[nH]c(=O)c(C#N)cc1-c1ccncc1
inactive: Potency [2] | Potency [3]
active: Potency [1] 23.5 µM | Potency [4] 14.8 µM

COc1nc(-c2ccc3c(c2)OCO3)n(-c2ccc(NC(=O)CSc3ccccc3)cc2)n1
inactive: Potency [5] | Potency [6] | Potency [2] | Potency [7] | Potency [3] | Potency [8] | Potency [9] | Potency [4]

CNC(=O)c1ccc(C)c(-n2c(C)cc(OCc3ccc(F)cc3F)c(Br)c2=O)c1
active: Potency [1] 16.6 µM | Potency [7] 4.69 µM | Potency [9] 23.5 µM | Potency [4] 16.6 µM

COc1ccc(CCN2CCN(CCCc3ccccc3)CC2)cc1OC
inactive: Potency [5] | Potency [8]
active: Potency [6] 13.2 µM

Cc1ccccc1C(OCCN(C)C)c1ccccc1 (centres undefined)
inactive: Potency [5] | Potency [6] | Potency [2] | Potency [7] | Potency [3]

CCn1cc(C(=O)O)c(=O)c2cc(F)c(N3CCNC(C)C3)c(F)c21 (centres undefined)
inactive: Potency [5] | Potency [6] | Potency [2] | Potency [3] | Potency [9] | Potency [4]

OC(CN1CCC(Cc2ccc(F)cc2)CC1)c1ccc(Cl)cc1 (centres undefined)
inactive: Potency [5] | Potency [6] | Potency [2] | Potency [7] | Potency [8]

CC(C)OC(=O)C1=CN(C(=O)c2ccc(F)c(F)c2)CC(C)(C)c2c1[nH]c1ccccc21
inactive: Potency [5] | Potency [6]

NC(=O)c1ccc(I)c([N+](=O)[O-])c1
inactive: Potency [5] | Potency [6] | Potency [7]
active: Potency [8] 18.7 µM

CCc1cncnc1N1CCN(Cc2nc3ccc(C(F)(F)F)cc3[nH]2)CC1
inactive: Potency [9]
active: Potency [1] 6.62 µM | Potency [2] 7.43 µM | Potency [7] 2.64 µM | Potency [8] 20.9 µM | Potency [4] 10.5 µM

O=C1CCC(N2C(=O)c3ccccc3C2=O)C(=O)N1 (centres undefined)
active: Potency [5] 0.0662 µM
inactive: Potency [6] | Potency [2] | Potency [7] | Potency [3] | Potency [9] | Potency [4]

CCC(C)(C)C(=O)O[C@H]1C[C@@H](C)C=C2C=C[C@H](C)[C@H](CC[C@@H]3C[C@@H](O)CC(=O)O3)[C@H]21
active: Potency [5] 20.9 µM | Potency [6] 16.6 µM | Potency [3] 13.2 µM | Potency [8] 14.8 µM | Potency [9] 7.43 µM | Potency [4] 14.8 µM

COc1ccc([C@@H]2CC(=O)c3c(O)cc(O[C@@H]4O[C@H](CO[C@@H]5O[C@@H](C)[C@H](O)[C@@H](O)[C@@H]5O)[C@@H](O)[C@H](O)[C@@H]4O)cc3O2)cc1O
inactive: Potency [5] | Potency [6] | Potency [2] | Potency [7] | Potency [3] | Potency [9] | Potency [4]

CC1(C)Cc2c(-c3ccccc3)c(-c3ccc(Cl)cc3)c(CC(=O)O)n2C1
active: Potency [5] 23.5 µM | Potency [2] 6.62 µM | Potency [7] 2.35 µM
inactive: Potency [6]

COc1ccc(CC2=NN3C([C@@H](CCc4ccccc4)[C@@H](C)O)=NC(C)C3C(=O)N2)cc1OC (some centres undefined)
inactive: Potency [5] | Potency [2] | Potency [7]

CC1(C)SCCN(S(=O)(=O)c2ccc(OCC#CCO)cc2)[C@@H]1C(=O)NO
inactive: Potency [6] | Potency [2]
active: Potency [5] 2.35 µM

COc1ccccc1[C@H](c1cccc2ccccc12)[C@@](C)(C#N)C(=O)N1CCC(c2cccc(C(F)(F)F)c2)CC1
active: Potency [5] 8.33 µM | Potency [6] 4.18 µM | Potency [3] 6.62 µM | Potency [8] 9.35 µM | Potency [4] 1.87 µM

Cc1[nH]c(=O)c(C#N)cc1-c1ccc2nccn2c1
inactive: Potency [5] | Potency [6] | Potency [7] | Potency [3] | Potency [9]

Cc1n[nH]c(C)c1Cc1sc2c(c1C(=O)N1C[C@H](O)CO1)c(=O)n(C)c(=O)n2CC(C)C
inactive: Potency [5] | Potency [6] | Potency [2] | Potency [3] | Potency [8] | Potency [9]
active: Potency [7] 0.0118 µM

C[C@]1(c2nc3c(C(N)=O)cccc3[nH]2)CCCN1
inactive: Potency [5] | Potency [6] | Potency [2]
active: Potency [3] 18.7 µM

NC(=O)c1ccc(-c2nc(-c3ccc4c(c3)OCCO4)c(-c3ccccn3)[nH]2)cc1
active: Potency [5] 4.18 µM

Oc1cccc(-c2nc(N3CCOCC3)c3oc4ncccc4c3n2)c1
active: Potency [5] 0.0241 µM | Potency [2] 0.0959 µM | Potency [7] 0.0136 µM | viability (% of DMSO) [10] 2.23% [at 92.2 µM] | Potency [9] 0.0121 µM | Potency [4] 0.215 µM

COc1cc2c(cc1OC)CN(CCc1ccc(NC(=O)c3cccc4c(=O)c5cccc(OC)c5[nH]c34)cc1)CC2
active: Potency [8] 6.62 µM
inactive: Potency [5] | Potency [6] | Potency [9]

CCn1c(-c2nonc2N)nc2c(C#CC(C)(C)O)ncc(OC[C@H]3CCCNC3)c21
active: Potency [5] 0.59 µM | Potency [6] 0.148 µM | Potency [3] 7.43 µM | Potency [8] 9.35 µM | Potency [4] 4.18 µM

CCCn1c(=O)c2[nH]c(C34CC5CC3C[C@@H](C5)C4)nc2n(CCC)c1=O
inactive: Potency [6] | Potency [2] | Potency [4]
active: Potency [5] 9.35 µM

Cc1c(C)c2c(c(C)c1O)CCC(C)(COc1ccc(CC3SC(=O)NC3=O)cc1)O2 (centres undefined)
inactive: Potency [5]

COc1ccc(C2=N[C@H](c3ccc(Cl)cc3)[C@H](c3ccc(Cl)cc3)N2C(=O)N2CCNC(=O)C2)c(OC(C)C)c1
active: Potency [5] 16.6 µM | Potency [8] 18.7 µM
inactive: Potency [6] | Potency [2] | Potency [7]
